The text below walks through data of PubChem BioAssay (NCATS).

Holding throughout (test): qHTS profiling for inhibitors of Plasmodium falciparum proliferation (AID 504749); also: nearly all actives have a fitted effect of over 60% in size
What all share (conditions): P. falciparum in erythrocytes, SYBR Green DNA, 72 h; series mostly up to 28.7 µM
A general note: In qHTS, concentration-response curves come from the screen itself.

One assay relates to PC26. A digest of the protocol: (§1)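 Quantitative HTS: compounds pinned into medium, infected erythrocytes added (0.3% parasitemia, 2.5% hematocrit), 72 h culture at 37 C under 5% CO2. Saponin/Triton lysis with SYBR Green I, overnight RT, then fluorescence read.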
In another assay the test system is PC49. The essentials:
as §1

The test system of a further assay is SC27B. A digest of the protocol: as §1
The next assay concerns TAB109. A digest of the protocol: as §1
Another assay has as its system TAB113. A digest of the protocol:
as §1

The subject of a further assay is TAB165. A digest of the protocol: as §1
In another assay the test system is W2. A digest of the protocol: as §1

Each structure is given as a SMILES string. “And” between values parts separate entries of the source, which are not always exact repeats. Identical values can stand only once. Inconclusive results are not listed. The source made the active and inactive calls. Calls follow the shape of the dose curve; as a rule, active = well fitted inhibition curve with a large enough effect; inconclusive = small, poorly fitted or top-dose-only effect; inactive = flat fitted curve, though single readings scatter.
Potency is read from the fitted curve at half-maximal effect.

As to `ClC(Cl)(Cl)Cl`, the Potency entry in the assay with PC26, in the assay on PC49, in the assay on SC27B, with TAB109, in the assay on TAB113 and in the assay on TAB165 was “inactive” throughout. In addition, the Potency result in the assay on W2 is “inactive”.
For `F/C(COc1ccc2c(c1)[nH]c1ccccc12)=C1/CN2CCC1CC2`, the Potency in the assay on PC49 was 2.82 µM (active); with SC27B it was 10 µM (active); in the assay with TAB109 it was 7.94 µM (active); in the assay with TAB165, 4.47 µM (active); in the assay on W2, 1.51 µM (active).
Regarding `O=c1c2ccccc2[se]n1-c1ccccc1`, the Potency entry in the assay on PC49 is “inactive”. Besides, in the assay with TAB113, the Potency is 11.2 µM (active).
As to `COc1ccc2c(c1OC)C(=O)OC2C1c2cc3c(cc2CCN1C)OCO3` (stereo unspecified), the Potency result with PC49, with SC27B, in the assay with TAB109, with TAB113 and with TAB165 was “inactive” each time.
On to `C[C@H]1CCC[C@H](O)CCCCCc2cc(O)cc(O)c2C(=O)O1`, for which the Potency entry in the assay with PC49 and in the assay with TAB109 was “inactive” each time.
Take `CC(C)(C)c1cc(O)ccc1O`: the Potency was 12 µM (active) in the assay with PC26; 7.94 µM (active) in the assay on SC27B; 4.47 µM (active) in the assay on TAB109; 12.6 µM (active) in the assay with TAB113; 10 µM (active) with TAB165; 1.69 µM (active) and 4.26 µM (active) with W2.
With `c1ccc(C2(N3CCCC3)CCCCC2)cc1`, the Potency with PC26 was 13.5 µM (active); in the assay with TAB109, 7.94 µM (active); with TAB165, 12.6 µM (active); in the assay with W2, 7.57 µM (active).
For `OC(c1ccccc1)(c1ccccc1)C1CN2CCC1CC2` (stereo unspecified), in the assay with PC49, the Potency was 1 µM (active). In addition, the Potency entry with SC27B, in the assay with TAB113 and in the assay on TAB165 was “inactive” throughout.
As for `CN1CCCC(=C(c2cccs2)c2cccs2)C1`, the Potency in the assay on W2 was 4.78 µM (active).
With `COc1ccc(OC)c(C(O)C(C)N)c1` (stereo unspecified), the Potency result in the assay with PC26, with PC49, in the assay on SC27B, in the assay with TAB109, with TAB113 and in the assay with TAB165 was “inactive” each time. The Potency entry in the assay with W2 was “inactive”.
`CCN(CC)C(=O)/C(Cl)=C(\C)OP(=O)(OC)OC`: the Potency entry in the assay with PC49, with SC27B, in the assay with TAB109, in the assay with TAB113 and in the assay with TAB165 was “inactive” each time.
`CCCCCl`: the Potency result with PC49, in the assay with SC27B, with TAB109, in the assay on TAB113 and in the assay on TAB165 was “inactive” each time.
For the compound `C=CCC1(C(C)CCC)C(=O)N=C(S)NC1=O` (stereo unspecified), the Potency result in the assay with PC49, with SC27B, in the assay on TAB109, in the assay on TAB113, with TAB165 and in the assay with W2 was “inactive” in each case.
In the case of `CNC(=O)Oc1ccccc1C(=O)Nc1ccccc1`, the Potency in the assay on W2 was 13.5 µM (active).
Regarding `COC([CH2][Hg])CNC(=O)c1ccccc1OCC(=O)O` (stereo unspecified), the Potency entry in the assay with PC26, in the assay on PC49, in the assay with SC27B, in the assay with TAB113, in the assay on TAB165 and with W2 was “inactive” throughout.
As for `CCCN1CCCC2Cc3[nH]ncc3CC21` (stereo unspecified), the Potency entry with PC49, in the assay with SC27B, in the assay on TAB109, with TAB113 and in the assay with TAB165 was “inactive” throughout.
Turning to `CCOP(=O)(OCC)O/C(=C/Cl)c1ccc(Cl)cc1Cl`, the Potency result in the assay with PC49, with TAB109, in the assay with TAB113 and in the assay on TAB165 was “inactive” throughout.
With `CCCC(C)(COC(N)=O)COC(=O)NC1CC1` (stereo unspecified), the Potency entry with PC26, with PC49, with SC27B, in the assay on TAB113, in the assay on TAB165 and in the assay with W2 was “inactive” in each case.
Consider `CCC1(c2ccccc2)C(=O)NC(=O)N(C)C1=O` (stereo unspecified), for which, in the assay with PC49, the Potency entry was “inactive”. In addition, in the assay with W2, the Potency was 6.75 µM (active).
For the compound `C=CCN=C=S`, the Potency entry in the assay on PC49, with SC27B, with TAB109, in the assay on TAB113 and in the assay on TAB165 was “inactive” in each case.
Consider `CCC(=O)O[C@@](Cc1ccccc1)(c1ccccc1)[C@@H](C)CN(C)C`, for which the Potency entry with SC27B, with TAB109, in the assay with TAB113 and with TAB165 was “inactive” in each case.
Consider `CCC1C(C)=NN=C(c2ccc(OC)c(OC)c2)c2cc(OC)c(OC)cc21` (stereo unspecified), for which the Potency entry in the assay with PC49, with SC27B, with TAB109, with TAB113 and with TAB165 was “inactive” each time.
As to `O=Cc1ccco1`, the Potency entry in the assay on PC26, in the assay on PC49, in the assay on SC27B, with TAB109, in the assay on TAB113 and with W2 was “inactive” throughout.
Consider `CCCC(=O)OC(C(Cl)(Cl)Cl)P(=O)(OC)OC` (stereo unspecified), for which the Potency entry in the assay with PC49, in the assay with SC27B, in the assay with TAB109, in the assay with TAB113 and in the assay on TAB165 was “inactive” in each case.
Consider `CCC(C)(S(=O)(=O)CC)S(=O)(=O)CC`, for which the Potency result in the assay on PC26, with PC49, with SC27B, in the assay on TAB113, in the assay with TAB165 and with W2 was “inactive” throughout.
For `CN1[C@@H]2CC[C@H]1CC(OC1c3ccccc3CCc3ccccc31)C2` (stereo partly specified), the Potency result with PC49 and with TAB113 was “inactive” each time. Also, the Potency in the assay with TAB165 is 3.98 µM (active); with W2, 2.28 µM (active).
Take `O=C(CS(=O)C(c1ccccc1)c1ccccc1)NO` (stereo unspecified): the Potency result with PC26, in the assay on PC49, with SC27B, in the assay on TAB113, in the assay with TAB165 and in the assay on W2 was “inactive” each time.
Consider `N#CC(C#N)=Cc1cc(O)c(O)c(O)c1`, for which the values for the Potency in the assay with PC26, in the assay on TAB109 and in the assay with TAB165 were 8.49 µM (active), 3.98 µM (active) and 7.94 µM (active), respectively.
On to `[Cl-].[Cl-].[Hg+2]`, for which, in the assay with W2, the Potency was 9.53 µM (active).
As for `O=C(NC(=O)c1c(F)cccc1F)Nc1ccc(Cl)c(Oc2ncc(C(F)(F)F)cc2Cl)c1`, the Potency entry in the assay on PC26, with PC49, in the assay on SC27B, with TAB109, in the assay with TAB113 and in the assay with W2 was “inactive” in each case.
For `CC12NC(Cc3ccccc31)c1ccccc12` (stereo unspecified), the Potency entry with PC26 and with PC49 was “inactive” each time. Besides, the Potency was 2.82 µM (active) with TAB109 and 4.26 µM (active) in the assay on W2.
For `c1cc2c(c(NC3=NCCN3)c1)CCCC2`, the Potency entry in the assay with SC27B, in the assay with TAB109, in the assay with TAB113, in the assay on TAB165 and in the assay on W2 was “inactive” in each case.
For `CCOc1ccc2c3c1O[C@H]1[C@@H](O)C=C[C@H]4[C@@H](C2)N(C)CC[C@@]341`, the Potency result with PC49, with SC27B, with TAB113 and in the assay on TAB165 was “inactive” throughout.
Turning to `C/C(=C\c1csc(C)n1)[C@@H]1C[C@@H]2O[C@]2(C)CCC[C@H](C)[C@H](O)[C@@H](C)C(=O)C(C)(C)[C@@H](O)CC(=O)O1`, the Potency was 0.0034 µM (active) with PC26; 0.005 µM (active) with SC27B; 0.0025 µM (active) in the assay on TAB109; 0.0035 µM (active) in the assay with TAB113; 0.0022 µM (active) in the assay with TAB165; 0.0013 µM (active) in the assay with W2.
As to `C[C@@H](Cc1ccccc1)NCCC(c1ccccc1)c1ccccc1`, the Potency entry in the assay on PC49 is “inactive”. Also, the Potency in the assay with W2 is 2.87 µM (active).
As for `Cn1sc(Cl)cc1=O`, the Potency entry in the assay on PC26, in the assay on PC49, in the assay with SC27B, in the assay with TAB109, with TAB113 and in the assay on TAB165 was “inactive” throughout. Further, in the assay with W2, the Potency entry is “inactive”.
With `CCCCNCC(O)c1ccc(O)cc1` (stereo unspecified), the Potency result in the assay on PC26, in the assay with PC49, with SC27B, with TAB109, in the assay with TAB113 and with TAB165 was “inactive” each time. In the assay on W2, the Potency entry is “inactive”.
Regarding `COCC(C)N(C(=O)CCl)c1c(C)csc1C` (stereo unspecified), the Potency result in the assay with PC26, in the assay on PC49, in the assay on SC27B, with TAB109, with TAB113 and with TAB165 was “inactive” each time. Moreover, the Potency entry in the assay with W2 was “inactive”.
